From PubChem BioAssay come the findings set out here.

The experiment has as its system Plasmodium falciparum Sir2 (PF13_0152, Sir2A). Nature of the experiment: Plasmodium falciparum Sir2A binding compounds – biochemical, small-molecule microarray, 635 nm fluorescence, primary screen (AID 1098).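 Note: score merges spot fluorescence intensity with its signal-to-noise ratio.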 To be noted: fluorescence 635 nm, higher = more signal.
The molecule `CC(C)(C)N1CC=CC23O[C@@H]4/C=C\CCCOC(=O)C4[C@H]2C(=O)N(CCCO)[C@@H]3C1=O` (stereo partly drawn) showed a composite z-score of 1.18.

Molecule `Cc1ccc(S[C@]2(C(=O)NCCCN(C)C)CC(=O)N(C3Cc4ccccc4C3)[C@@H]2c2ccc(CO)cc2I)cc1` came in with a composite z-score of 1.58.

`CCOc1cc(C(O)C2C=CC3C(=O)N(c4ccccc4)C(=O)C3N2Nc2ccccc2F)ccc1O` (stereo not drawn) came in with a composite z-score of 1.53.

In the case of `Cc1ccc(F)cc1S(=O)(=O)N[C@H]1CCN(Cc2ccc(OC(C)C)cc2)C1`, the composite z-score stood at 1.23.

On to `COC(=O)C(CC#Cc1ccc2c(c1)[C@]1(C(=O)N2)[C@H](c2ccc(OCCO)cc2)N2[C@H](c3ccccc3)[C@H](c3ccccc3)OC(=O)[C@H]2[C@@H]1C(=O)N1CCCCCCC1)C(=O)OC`, for which the composite z-score was found to be 1.8.

`[N-]=[N+]=Nc1ccccc1C[C@]1(C(=O)N2CCOCC2)N=C(c2ccc(OCCCO)cc2)O[C@H]1c1ccccc1N=[N+]=[N-]` returned a composite z-score of 1.53.

In turn, `O=C(NC1CC1)[C@@H]1c2ccccc2C(=O)N(Cc2ccc(OC(F)(F)F)cc2)[C@H]1c1ccc(CO)cc1` had a composite z-score of 0.572.

In turn, `CN(C)CCCC[C@@H]1NC(=O)[C@H]2C[C@@H](C(=O)O)[C@@H](c3ccc(O)cc3)N2C1=O` showed a composite z-score of 2.03.

`CO[C@H]1O[C@H](CO)[C@@H](OC(=O)Nc2ccccc2)[C@H](OC(=O)Nc2ccccc2)[C@H]1OC(=O)Nc1ccccc1`: the composite z-score is 1.48.

On to `[N-]=[N+]=NCc1ccccc1[C@@H]1OC(c2ccc(OCCCO)cc2)=N[C@]1(Cc1ccccc1N=[N+]=[N-])C(=O)O`, for which the composite z-score amounted to 1.45.

The molecule `CC(C)=CCCC(C)=CC(O)C1C=CC2C(=O)NC(=O)C2N1Nc1ccc(Cl)cc1Cl` (stereo not drawn) displayed a composite z-score of 0.44.

In turn, `CC(C)C(=C=CC[C@H](O)c1ccccc1OCCO)C[C@H](O)c1cc(Cl)cc(Cl)c1O` had a composite z-score of 1.25.

Molecule `COc1ccc(C(=O)Nc2ccc3c(c2)[C@@]2(O[C@H](CCO)[C@@H]([Si](C)(C)c4ccc(OC)cc4)[C@@H]2C)C(=O)N3Cc2ccccc2)cc1` showed a composite z-score of 0.578.

Molecule `CC(C)(C)OC(=O)CC[C@@]1(C(=O)NCCN2CCOCC2)N=C(c2ccc(OCCCO)cc2)O[C@@H]1c1ccccc1CN=[N+]=[N-]` showed a composite z-score of 1.49.

`CC(C)C(CO)N1C(=O)[C@@H]2C3C(=O)OCCC/C=C\[C@H]3OC23C=CCN(Cc2ccccc2)C(=O)[C@@H]13` (stereo partly drawn) registered a composite z-score of 1.38.

As for `COC(=O)C(CC#Cc1ccc2c(c1)[C@]1(C(=O)N2)[C@H](C(=O)N2CCc3cc(OC)c(OC)cc3C2)[C@H]2C(=O)O[C@H](c3ccccc3)[C@H](c3ccccc3)N2[C@@H]1c1ccccc1OCCO)C(=O)OC`, the composite z-score amounted to 1.3.

In the case of `CC(C)=CCCC=C(C)C(O)C1C=CC2C(=O)N(c3ccccc3)C(=O)C2N1Nc1ccc(C#N)cc1` (stereo not drawn), the composite z-score was determined as 0.669.

Turning to `C=CCC(OC(C)=O)[C@@H]1[C@@H](N(Cc2cccc3ccccc23)C(=O)Cc2ccc(OC)cc2)c2cc(OCCCO)ccc2N1C(=O)Cc1ccc2ccccc2c1` (stereo partly drawn), the composite z-score came out at 0.067.

For `CN1C(=O)C2C=CC(C(O)c3ccc(-c4ccccc4)s3)N(NC(=O)OC(C)(C)C)C2C1=O` (stereo not drawn), the composite z-score was 0.871.

For the molecule `COC(=O)[C@@]1(Cc2ccccc2)N=C(c2ccc(OCCCO)cc2)O[C@H]1c1ccccc1CN=[N+]=[N-]`, the composite z-score worked out at 1.61.

The molecule `COc1ccc([Si](C)(C)[C@H]2[C@H](CC(=O)N3Cc4ccccc4C[C@H]3CO)O[C@@]3(C(=O)N(C)c4ccccc43)[C@@H]2C)cc1` had a composite z-score of 1.52.

`C=CCC(OC(C)=O)[C@@H]1[C@@H](N(Cc2cc3ccccc3o2)C(=O)c2cccc3ccccc23)c2cc(OCCCO)ccc2N1C(=O)c1ccc2ccccc2n1` (stereo partly drawn) had a composite z-score of -0.408.

Molecule `CCOC(=O)C[C@H]1[C@H](OC(=O)c2ccccc2-c2ccccc2)[C@@H](NC(=O)C2CCCCC2)c2cc(OCCCO)ccc2N1C(=O)c1ccc2ccccc2n1` registered a composite z-score of 0.486.

In turn, `O=C1C2C=CC(C(O)C3CCCCC3)N(n3cnnc3)C2C(=O)N1Cc1ccccc1` (stereo not drawn) showed a composite z-score of 0.815.

For `C=CCOC(=O)[C@@H]1[C@H]2C(=O)O[C@H](c3ccccc3)[C@H](c3ccccc3)N2[C@H](c2ccc(OCCOC(=O)[C@H]3C[C@H]4C(=O)N[C@@H](CCCCN(C)C)C(=O)N4[C@H]3c3ccc(O)cc3)cc2)[C@@]12C(=O)Nc1ccc(I)cc12`, the composite z-score was 1.52.

Turning to `O=C1C[C@]2(c3ccc([N+](=O)[O-])cc3)C(=O)N(C3CC3)c3cc(CO)ccc3[C@H]2N1C1CCCCC1`, the composite z-score was determined as 0.389.

Molecule `CN(C)CCCNC(=O)[C@@]1(Cc2ccccc2I)c2ccccc2C(=O)N(C2CCCCC2)[C@H]1c1ccc(CO)cc1` registered a composite z-score of 0.856.

Turning to `C=CCC(OC(C)=O)[C@@H]1[C@@H](N(Cc2cccc3ccccc23)C(=O)c2ccc(-c3ccccc3)cc2)c2cc(OCCCO)ccc2N1C(=O)Cc1ccc2ccccc2c1` (stereo partly drawn), the composite z-score was -0.121.
